The structures appear in SMILES notation. Screen size: about 340,000 compounds; about 2,100 (0.62%) were called active. The list is a sample of the results. Entries with a potency or affinity are not part of this list. Unmarked numbers belong to inactive results.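 How the source made its calls: active means first-screen hits whose inhibition reached a set limit at any dose in the follow-up dose series; inconclusive means inhibition above the set first-screen limit but never retested; inactive means the rest.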

The target in the experiment is Rac GTPase-activating protein 1 (Homo sapiens) (UniProt Q9H0H5). As to the kind of experiment: blockers of MgcRacGAP-driven Rac1 GTP hydrolysis – biochemical, ADP Hunter fluorescence, primary and confirmatory, confirmation (AID 624330).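 Further: fluorescence reports GDP produced by GAP-driven GTP hydrolysis.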 Conditions: MgcRacGAP-stimulated Rac1 GTP hydrolysis, at 30 µM, stronger effect = higher value, GST-tagged Rac1 F28L mutant substrate.
Rac GTPase-activating protein 1 (Homo sapiens), sequence (Q9H0H5 whole entry, looked up): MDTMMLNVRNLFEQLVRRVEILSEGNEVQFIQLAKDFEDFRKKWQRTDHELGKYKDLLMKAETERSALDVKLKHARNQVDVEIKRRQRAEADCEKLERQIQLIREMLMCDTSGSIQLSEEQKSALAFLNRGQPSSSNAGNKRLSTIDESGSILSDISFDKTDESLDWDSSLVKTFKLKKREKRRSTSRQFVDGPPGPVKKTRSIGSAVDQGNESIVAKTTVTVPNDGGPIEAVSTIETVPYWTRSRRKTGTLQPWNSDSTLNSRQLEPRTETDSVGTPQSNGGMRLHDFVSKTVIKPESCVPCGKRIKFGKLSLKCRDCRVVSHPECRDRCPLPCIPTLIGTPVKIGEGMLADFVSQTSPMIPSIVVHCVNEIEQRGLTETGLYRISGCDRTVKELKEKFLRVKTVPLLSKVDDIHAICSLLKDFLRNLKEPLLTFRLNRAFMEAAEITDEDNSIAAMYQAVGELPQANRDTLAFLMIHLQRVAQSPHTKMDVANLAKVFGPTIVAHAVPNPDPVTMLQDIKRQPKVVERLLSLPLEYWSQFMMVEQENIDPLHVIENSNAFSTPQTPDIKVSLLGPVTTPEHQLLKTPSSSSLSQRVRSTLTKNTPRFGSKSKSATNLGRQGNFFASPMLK
The inhibition is the change of the read-out against control, counted positive when it falls. For the compound `O=C(OCC(=O)N1CCc2ccccc21)c1ccncc1`, the inhibition was 3.21%.

Consider `CCC(CC)CN1CCC(CN2CCNC(=O)C2=O)CC1`, for which the inhibition is 0.28%.

As for `COc1cccc2cc(C(=O)Oc3ccccc3)c(=O)oc12`, the inhibition was 15.6%.

Turning to `COc1cc(C(C)=O)ccc1OC(=O)c1cc2cccc(OC)c2oc1=O`, the inhibition was 2.6%.

Turning to `COc1ccc(NC(=O)c2cc3cc(OC)ccc3oc2=O)cc1`, the inhibition was 7.32%.

On to `COc1ccc(NC(=O)c2cc3ccccc3oc2=O)cc1`, for which the inhibition was 20.1%.

As for `CCOc1ccccc1OC(=O)c1cc2ccccc2oc1=O`, the inhibition was 9.21%.

Take `O=C(Oc1ccccc1)c1cc2ccccc2oc1=O`: the inhibition was -4.44%.

Turning to `COc1cccc2cc(C(C)=O)c(=O)oc12`, the inhibition is -3.65%.

As to `CC(=O)Nc1ccc(OC(=O)c2cc3cc(Br)ccc3oc2=O)cc1`, the inhibition was 10.4%.

Consider `CCN(CC)S(=O)(=O)c1ccc(C(=O)Oc2cc(C)[nH]c(=O)c2[N+](=O)[O-])cc1`, for which the inhibition was 0.7%.

With `CCc1cccc(NS(=O)(=O)c2c(C)nc3scc(C)n3c2=O)c1`, the inhibition was 1.2%.

`C[C@@H]1CN([C@H](C)CO)C(=O)c2cc(NC(=O)Nc3ccc(F)cc3)ccc2O[C@@H](C)CCCCO[C@H]1CN(C)Cc1ccc(C(=O)O)cc1`: the inhibition was 10.2%.

Regarding `COc1ccc(N2C(=NC(=O)C3CC3)SC3CS(=O)(=O)CC32)cc1Cl` (centres undefined), the inhibition is 8.01%.

`Cc1ccsc1C(=O)OCC(=O)NC1CCCCC1`: the inhibition was -3%.

Turning to `O=C1CC(N2CCN(c3ccccc3)CC2)C(=O)N1c1cccc(Cl)c1` (centres undefined), the inhibition is 11.1%.

On to `COc1ccc(N2CC(C(=O)NNC(=O)c3ccc(Br)cc3)CC2=O)c(OC)c1` (centres undefined), for which the inhibition is 5.62%.

In the case of `O=C(Nc1nc(-c2ccc(F)cc2)cs1)c1cccc(N2C(=O)CCC2=O)c1`, the inhibition was 4.08%.

`Cc1ccc(SCC(=O)N2c3ccccc3Sc3ccccc32)cc1`: the inhibition is 6.99%.

As for `CCOC(=O)N1c2ccccc2Sc2ccccc21`, the inhibition was 1.37%.

Take `COc1cc2c(cc1OC)C(c1cccs1)N(C(=O)c1ccncc1)CC2` (centres undefined): the inhibition was 11.6%.

Turning to `COc1cccc(OCC(=O)NC2CCCCCC2)c1`, the inhibition is -1.14%.

Turning to `NNC(=O)c1cc2cc3ccccc3nc2s1`, the inhibition was 4.35%.

For `CCN1CCN(C(=O)c2cc3cc4cc(OC)ccc4nc3s2)CC1`, the inhibition is 8.34%.

Regarding `O=[N+]([O-])c1cc([N+](=O)[O-])c(Oc2cc(Cl)ccc2Cl)cc1NC1CCCCCCC1`, the inhibition is 3.85%.

`CCOC(=O)C1CCN(Cc2ccccc2C)CC1`: the inhibition was 2.84%.

For `CCOC(=O)C1CCN(Cc2ccc(OCc3ccccc3)cc2)CC1`, the inhibition was 18.4%.

Turning to `CCOC(=O)C1CCN(Cc2cccc(Oc3ccc(Cl)cc3)c2)CC1`, the inhibition is 21%.

Take `COc1cccc(CN2CCC(C(=O)N3CCN(Cc4ccc5c(c4)OCO5)CC3)CC2)c1`: the inhibition was 27.8%.

As for `CCOC(=O)C1CCN(Cc2ccccc2C(F)(F)F)CC1`, the inhibition is 8.95%.

`COc1cccc(CN2CCC(C(=O)N3CCN(c4ccccc4F)CC3)CC2)c1`: the inhibition is 15.7%.

As to `CCOC(=O)C1CCCN(Cc2ccc(-c3ccccc3)cc2)C1` (centres undefined), the inhibition was -2.6%.

Turning to `CCOC(=O)C1CCN(Cc2cccc(OCc3ccccc3)c2)CC1`, the inhibition is 19.5%.

For the compound `CCSc1ccc2nnc(-c3cccc(F)c3)n2n1`, the inhibition is 6.86%.

As to `COC(CN(C)C(=O)C1CCC(CNS(=O)(=O)c2ccccc2)CC1)OC` (centres undefined), the inhibition was 6.07%.

Consider `COc1ccc(CNC(=O)COC(=O)CN2C(=O)C3CCCCC3C2=O)cc1` (centres undefined), for which the inhibition is 12.8%.

For the compound `CC(C)c1nccn1CCC(=O)O`, the inhibition is 7.06%.

Regarding `C[C@H]1CN([C@@H](C)CO)S(=O)(=O)c2ccc(Br)cc2O[C@H]1CN(C)C(=O)Cc1ccccn1`, the inhibition is -10%.

In the case of `O=C1CC(c2ccccc2)Oc2cc(O)cc(O)c21` (centres undefined), the inhibition was 7.51%.

Consider `O=C1C[C@@H](c2ccccc2)Oc2cc(O)cc(O)c21`, for which the inhibition was 7.07%.

On to `COc1ccccc1NC(=O)COc1cccc2c1CCNC2=O`, for which the inhibition was 5.13%.

On to `O=S(=O)(NCC(c1ccc2c(c1)OCO2)N1CCOCC1)c1ccc(Br)cc1` (centres undefined), for which the inhibition was 5.07%.

Turning to `CC1=C(C#N)C(=O)NC(=O)/C1=C/c1ccc(-c2ccc(S(N)(=O)=O)cc2)o1`, the inhibition is 25.6%.

Turning to `CCCOC(=O)c1cc(-c2ccc(/C=C3/C(=O)N(C)C(=O)C(C#N)=C3C)o2)ccc1Cl`, the inhibition was 13.4%.

`COC(=O)c1ccccc1NC(=O)C/C(C)=N/NC(=O)Cc1ccc(Cl)cc1`: the inhibition was 4.76%.

`CC(=O)N1CCc2cc(S(=O)(=O)CCC(=O)N(C)c3cc(C)ccc3C)ccc21`: the inhibition is 2.95%.

Regarding `COc1ccc(Cn2c(-c3ccc(OC)c(O)c3)nc3ccccc32)cc1O`, the inhibition was 11.2%.

On to `Cc1ccc(NCc2cccnc2)cc1`, for which the inhibition was 9.95%.

Consider `COc1ccc(CNc2ccc(Br)cc2)cc1`, for which the inhibition is 9.45%.

Consider `COc1ccc(NC(=S)NCc2cccnc2)cc1`, for which the inhibition was 2.3%.

On to `COc1ccc(CNc2ccc(C(=O)O)cc2)cc1`, for which the inhibition is 5.05%.

As for `O=C(O)c1ccc(C(=O)O)c(C(=O)c2ccc(NC(=O)c3ccccc3)cc2)c1`, the inhibition was 8.04%.

On to `O=C(O)C1(P(=O)(c2ccc(Cl)cc2)c2ccc(Cl)cc2)CCCC1`, for which the inhibition was 10.3%.

For the compound `Cc1ccc2cc(N)ccc2n1`, the inhibition is 10.9%.

Regarding `Cn1cc2ccc(N)cc2n1`, the inhibition was 6.58%.

On to `CC(C)(C)C(=O)N1CCC2CC1c1cc(Cl)ccc12` (centres undefined), for which the inhibition is 9.89%.

Consider `CCN(CC)S(=O)(=O)c1ccc(N/N=C/c2cc(OC)ccc2O)nc1`, for which the inhibition is 5.07%.

Consider `CCN(CC)S(=O)(=O)c1ccc(N/N=C/c2cccnc2)nc1`, for which the inhibition is 2.22%.

Turning to `CCN(CC)S(=O)(=O)c1ccc(N/N=C/c2cc(OC)c(OC)cc2OC)nc1`, the inhibition was 4.42%.

For `CCOc1cccc(/C=N/Nc2ccc(S(=O)(=O)N(CC)CC)cn2)c1O`, the inhibition is 2.17%.

As to `CN(CC(=O)Nc1cccc(F)c1)C(=O)Cc1ccsc1`, the inhibition was 8.14%.

With `Cc1cc(C)c2nc(NC(=O)C3CSC4(C)CCC(=O)N34)sc2c1` (centres undefined), the inhibition is 5.06%.

In the case of `CC1=C(C(=O)OC(C)C)C(c2ccc(Br)s2)NC(=O)N1` (centres undefined), the inhibition was 1.12%.

Regarding `O=C(NCC(c1cccnc1)N1CCOCC1)C1CCCCC1` (centres undefined), the inhibition is 0.64%.

For the compound `COC(=O)c1ccc(OC)c(CN2CCCN(Cc3ccc(F)cc3)S2(=O)=O)c1`, the inhibition was 6.78%.

With `Cc1cccc(C)c1-n1cccc1/C=C1\SC(=S)N(c2cccc(C(=O)O)c2)C1=O`, the inhibition is -1.38%.

As for `O=C(O)CN1C(=O)/C(=C/c2ccc(SCc3ccccc3)o2)SC1=S`, the inhibition is 41%.

Regarding `O=C(NCC(c1ccco1)N1CCCC1)c1cccc(NS(=O)(=O)c2ccccc2)c1` (centres undefined), the inhibition was 7.02%.

With `COc1ccc(C2=NN(Cc3ccccc3)C3C(=O)NC(=O)C23)cc1` (centres undefined), the inhibition was 1.11%.

Consider `CC(=O)C1=C(O)C(=O)N(Cc2ccccc2)C1c1ccc(N(C)C)cc1` (centres undefined), for which the inhibition was 5.08%.

On to `O=C(N/C(=C/c1ccccc1)C(=O)N1CCCCC1)c1ccccc1`, for which the inhibition was 7.71%.

For `O=C(N/C(=C/c1ccccc1)C(=O)N1CCCCCC1)c1ccccc1`, the inhibition was 4.23%.

Take `Cc1cc(C)c2[nH]c(=O)c(CN(CC3CCCO3)S(=O)(=O)c3ccc4c(c3)OCCO4)cc2c1` (centres undefined): the inhibition was -7.75%.

Take `O=C1C2C3C=CC(C3)C2C(=O)N1Nc1c(Cl)cc(Cl)cc1Cl` (centres undefined): the inhibition was -1.67%.

Regarding `CCN(C(=O)CSc1nnc(-c2ccccc2Cl)n1C1CCCC1)C1CCS(=O)(=O)C1` (centres undefined), the inhibition is 10.2%.

For the compound `C=CCn1c(SCC(=O)NC2(C#N)CCCCC2)nnc1-c1ccncc1`, the inhibition was -2.35%.

With `COc1ccc(N2CCN(CC(=O)Nc3ccc(C)cc3)CC2)cc1`, the inhibition is 6.34%.

Take `O=C(CN1CCOCC1)Nc1cccc(S(=O)(=O)N2CCCCCC2)c1`: the inhibition was 4.7%.

Turning to `O=C(CNCC1CCCO1)Nc1ccccc1N1CCCCCC1` (centres undefined), the inhibition was 15.5%.

As for `CC1CCCC(C)N1S(=O)(=O)c1ccc(NC(=O)CNCC2CCCO2)cc1` (centres undefined), the inhibition is 13.2%.

With `COc1ccc(NC(=O)c2ccc(NC(=O)CN3CCN(c4ccccc4)CC3)cc2)cc1`, the inhibition was -2.48%.

Consider `CN1CCN(CCC(=O)Nc2ccc3c(c2)OCO3)CC1`, for which the inhibition is 9.52%.

For the compound `COc1ccc(S(=O)(=O)N2CCN(CC(=O)Nc3cccc(OC)c3)CC2)cc1`, the inhibition is -0.54%.

On to `CCN1CCN(CCC(=O)Nc2ccc3c(c2)OCO3)CC1`, for which the inhibition was -5.95%.

Take `CC1(C)CC(=O)C=C(NCCN2CCN(C(=S)Nc3ccccc3)CC2)C1`: the inhibition was 7.52%.

`Cc1ccc(NS(=O)(=O)c2ccc3c(c2)NC(=O)C(C)C(=O)N3)c(Br)c1` (centres undefined): the inhibition was -1.09%.

Turning to `Cc1onc(-c2ccccc2)c1C(=O)c1c[nH]c(C(=O)NCc2ccccn2)c1`, the inhibition was 3.33%.

As to `c1ccc(NN(Cc2ccccn2)c2ccccc2)cc1`, the inhibition is -6.65%.

Consider `O=C(CCC(=O)c1cccs1)Nc1ncccc1O`, for which the inhibition was 11.4%.

With `CCOC(CCNC(=O)c1cn(CC(C)C)c(=O)c2c1c1ccccc1n2C)OCC`, the inhibition was 17.2%.

In the case of `CC(=O)Nc1cccc(Oc2cc(C#N)c(C#N)cc2N2CCCCCC2)c1`, the inhibition is 5.07%.

As to `O=C(CNCc1ccccc1Cl)Nc1ccc2c(c1)OCCO2`, the inhibition was 29.9%.

Turning to `O=C(CN1CCN(c2ccc(F)cc2)CC1)Nc1ccc2c(c1)OCCO2`, the inhibition was 9.33%.

Consider `CC1CCCCN1CC(=O)Nc1ccc(Oc2ccccc2)cc1` (centres undefined), for which the inhibition is 9.36%.

In the case of `O=C(CNC1CCCC1)Nc1ccc(S(=O)(=O)N2CCCCC2)cc1`, the inhibition is 3.94%.

`O=C(CNC1CCCCC1)Nc1ccc(Cl)cc1`: the inhibition was 1.58%.

In the case of `O=C(CN1CCN(c2ccccc2)CC1)Nc1ccc2c(c1)OCCO2`, the inhibition was 0.3%.

With `CC1CCCCN1CC(=O)Nc1ccc2c(c1)OCO2` (centres undefined), the inhibition is 31%.

As for `O=C(CSCc1ccc(Cl)cc1)Nc1ccc2c(c1)OCCO2`, the inhibition is 5.15%.

The values are drawn from PubChem BioAssay AID624330 (Southern Research Specialized Biocontainment Screening …, 2012).
